Experimental data from PubChem BioAssay.
Unmarked numbers belong to inactive results. The rule behind the calls is not given here.

Target: Pantothenate synthetase (Mycobacterium tuberculosis (strain ATCC 25618 / H37Rv)) (UniProt P9WIL5)
Experiment: Recombinant Mtb pantothenate synthetase (PanC) inhibitors, coupled enzyme, confirmatory (AID 375);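 note: 0% = full reaction with vehicle and 100% = no enzyme background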
Conditions: coupled enzyme assay; at 10 µM, stronger effect = higher value

Sequence of Pantothenate synthetase (Mycobacterium tuberculosis (strain ATCC 25618 / H37Rv)) (P9WIL5 whole entry, looked up): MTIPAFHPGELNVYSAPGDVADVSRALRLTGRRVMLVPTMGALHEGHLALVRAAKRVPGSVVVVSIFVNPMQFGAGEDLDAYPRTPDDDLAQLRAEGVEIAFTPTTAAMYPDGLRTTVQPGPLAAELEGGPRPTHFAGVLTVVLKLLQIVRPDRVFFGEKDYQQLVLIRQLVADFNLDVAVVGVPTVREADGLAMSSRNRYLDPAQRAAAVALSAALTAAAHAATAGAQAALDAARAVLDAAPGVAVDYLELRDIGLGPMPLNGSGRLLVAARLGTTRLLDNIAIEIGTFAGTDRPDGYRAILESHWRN

Structure (SMILES) | inhibition
Cc1ccc2[nH]c3c(N4CCOCC4)ncnc3c2c1 | 0%
CC(=O)Nc1nnc(SCC(=O)NCC2CCCO2)s1 (stereo not drawn) | 0%
CC1(C)Cc2noc(N)c2C(C)(C)N1O | 0%
Cc1ccc(Cn2nnnc2CN2CCC(O)(c3ccccc3F)CC2)cc1 | 0%
CN1CCCN(CC(O)COCc2cccs2)CC1 (stereo not drawn) | 0%
CN=C(C)C1=C(O)C(C(=O)OC)C(C)(C)CC1=O (stereo not drawn) | 0%
Cc1ccc(-c2noc(CCC(=O)NCC3CCN(Cc4cccc(C)c4)CC3)n2)cc1 | 8%
Cc1sc(NC(=O)CSc2nnc(COc3ccccc3)n2C)c(C#N)c1C | 6%
Cc1cccc(N2C(=O)CC(N3CCN(C(=O)c4ccccc4)CC3)C2=O)c1 (stereo not drawn) | 5%
CCC(C)n1[nH]c(=O)c2c(C)cc(C)nc21 (stereo not drawn) | 0%
CCN(CC)c1nc2nonc2nc1N(CC)CC | 0%
O=C1c2ccccc2NC(c2cccc(F)c2)N1Cc1ccco1 (stereo not drawn) | 0%
Cc1nnc2sc(-c3cccc(NC(=O)c4cccnc4)c3)nn12 | 0%
O=C1OCCC1Sc1ncnc2sc3c(c12)CCC3 (stereo not drawn) | 0%
CC(=O)c1ccc(OCC(O)CN2CC(C)OC(C)C2)cc1 (stereo not drawn) | 0%
Cc1cc2c(c(=O)n1CCc1ccccc1)C(C(C)C)C(C#N)=C(N)O2 (stereo not drawn) | 5%
Cc1cc(S(=O)(=O)N(Cc2ccccc2)Cc2ccc(N(C)C)cc2)ccc1-n1cnnn1 | 0%
O=C(NCCN1CCOCC1)C1CC(=O)N(c2ccc(F)c(Cl)c2)C1 (stereo not drawn) | 7%
